Records with an inconclusive call do not appear. Activity calls are given as the source filed them. Calls follow the shape of the dose curve; as a rule, active = well fitted curve in the direction sought with a large enough effect; inconclusive = small, poorly fitted or top-dose-only effect, or another doubt; inactive = no such curve, though single readings can be large; an effect the other way counts as inactive or inconclusive.

In assay [1] the test system is Zika virus NS2B-NS3 protease (linked construct). The assay is described as follows: Primary screen NINDS Rhodamine qHTS for Zika virus inhibitors (AID 1347160). Also: nearly all actives have a fitted effect of over 55% in size. Also: potency is read from the fitted curve at half-maximal effect. In a few lines: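 Percent inhibition, normalized to uninhibited and enzyme-free controls, is fitted to a 4-parameter Hill equation. Fluorescence change comes from a 15-min cleavage of 1.5 microM bis-peptide Rhodamine110 substrate by 25 nM linked NS2B-NS3 at room temperature.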

Assay [2] in a line: HPAF-II Cancer Cell Toxicity qHTS against the NCATS CANVASS Library (AID 1347346). Also: nearly all actives have a fitted effect of over 55% in size. Also: potency is read from the fitted curve at half-maximal effect. In a few lines:
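HPAF-II cells at 1000 cells/well were treated with an 11-point concentration series for 72 hours at 37 degrees C. Viability read by CellTiter-Glo luminescence.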

A short description of assay [3]: OV-SAHO Cancer Cell Toxicity qHTS against the NCATS CANVASS Library (AID 1347348). Also: nearly all actives have a fitted effect of over 55% in size. Also: potency is read from the fitted curve at half-maximal effect. The method, boiled down:
(§1)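 Per well, 1000 cells; exposure 72 h with compound at 11 final concentrations; readout CellTiter-Glo luminescence.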
In general terms: Quantitative high-throughput screening tests each substance at several concentrations.

Assay [4] is described as follows: U-118MG Cancer Cell Toxicity qHTS against the NCATS CANVASS Library (AID 1347351). Also: potency is read from the fitted curve at half-maximal effect. The method, boiled down:
as §1

Assay [5] is described as follows: COV-362 Cancer Cell Toxicity qHTS against the NCATS CANVASS Library (AID 1347352). Also: potency is read from the fitted curve at half-maximal effect. The method, boiled down:
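Cells at 1000/well were given compound 4 h after plating in an 11-point series. Viability was read by CellTiter-Glo luminescence after 72 h at 37 degrees C.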

Assay [6] can be described thus: HEK293 18hr Apoptosis Induction qHTS against the NCATS CANVASS Library (AID 1347357). Also: potency is read from the fitted curve at half-maximal effect. The method, boiled down: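 HEK293 cells (500 per well, DMEM with 10% FBS) were treated with natural products, incubated 18 hours at 37 degrees C, then caspase-3/7 activity was read by Caspase-Glo luminescence after 15 min at room temperature.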
Assay [7] in a line: HPAF-II 12hr Apoptosis Induction qHTS against the NCATS CANVASS Library (AID 1347358). In a few lines: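 HPAF-II cells, 500/well in DMEM + 10% FBS, exposed 12 hours at 37 degrees C to compound (11-point). Caspase-Glo 3/7 added for 15 min at room temperature; luminescence reflects caspase-3/7 activity.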
Assay [8] is described as follows: HEK293 24hr Apoptosis Induction qHTS against the NCATS CANVASS Library (AID 1347359). Also: potency is read from the fitted curve at half-maximal effect. The method, boiled down:
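HEK293 cells (500/well, DMEM + 10% FBS) were exposed to compounds in an 11-point series for 24 hours at 37 degrees C, then caspase-3/7 activity was read by Caspase-Glo DEVD luciferase luminescence after 15 min.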

The nature of assay [9]: HPAF-II 18hr Apoptosis Induction qHTS against the NCATS CANVASS Library (AID 1347360). In a few lines:
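HPAF-II cells (500/well, DMEM + 10% FBS) were exposed to compounds for 18 hours at 37 degrees C. Caspase-3/7 activity was then read by Caspase-Glo 3/7 luminescence after 15 min at room temperature.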

The nature of assay [10]: HEK293 12hr Apoptosis Induction qHTS against the NCATS CANVASS Library (AID 1347361). Also: potency is read from the fitted curve at half-maximal effect. In a few lines: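 Read-out: Caspase-Glo 3/7 luminescence (DEVD substrate), 15 min RT. Preceded by 12 h compound exposure of HEK293, 500 cells/well, 11-pt qHTS titration; doxorubicin titration as control.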
Assay [11] addresses Luciferin 4-monooxygenase (Photinus pyralis) (UniProt P08659). The assay is described as follows: Firefly luciferase counterscreen qHTS: Assay Interference Panel against the NCATS CANVASS Library (AID 1347363). Also: series mostly up to about 57 µM. In a few lines:
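Purified P. pyralis luciferase was added to compounds (11-point series) preincubated 15 min at room temperature with substrate containing 0.013 mM D-luciferin and 0.013 mM ATP; luminescence was read after 5 min.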

Assay [12] in a line: MCF7 Cancer Cell Toxicity qHTS against the NCATS CANVASS Library (AID 1347369). Also: potency is read from the fitted curve at half-maximal effect. In a few lines: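 MCF7, 500 cells/well; cpds 11-pt qHTS; 72 hr, 37C/5% CO2; CellTiterGlo ATP luminescence.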
Assay [13] is described as follows: qHTS for ATAD5 Antagonist screened against the NCATS CANVASS Library (AID 1347370). Also: nearly all actives have a fitted effect of over 65% in size. Also: potency is read from the fitted curve at half-maximal effect. In a few lines: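 HEK293T cells with stably integrated ATAD5-luciferase reporter, 2000/well, 5 h attachment; compounds plus 10 µM 5-fluorouridine, 16 h at 37 °C. Luciferase luminescence read, with CellTiter-Fluor viability read first.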
Assay [14] in a line: J3T Cancer Cell Toxicity qHTS against the NCATS CANVASS Library (AID 1347371). Also: potency is read from the fitted curve at half-maximal effect. The method, boiled down:
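J3T dog glioma cells, 500 per well, treated 72 h at 37C with compounds (11-point qHTS); viability from ATP content by CellTiterGlo luminescence; bortezomib titration as control.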

Assay [15] has as its target Nuclear receptor subfamily 1 group I member 3 (Homo sapiens) (UniProt Q14994). The assay is described as follows: qHTS for Constitutive Androstane Receptor (CAR) Antagonist screened against the NCATS CANVASS Library (AID 1347372). Also: potency is read from the fitted curve at half-maximal effect. The method, boiled down: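 HepG2 cells stably carrying hCAR and a CYP2B6-2.2kb luciferase reporter were exposed to compounds plus 50 nM CITCO for 24hr at 37C. CAR activity was read by ONE-Glo luminescence, with viability measured first by CellTiter-Fluor.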

Assay [16] can be described thus: 10-beta competent E. coli microbial cell viability qHTS against the NCATS CANVASS Library (AID 1347376). Also: series mostly up to about 46 µM. The method, boiled down:
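10-beta competent E. coli (0.2 OD) were exposed overnight at 37C to compounds in an 11-point series. Viability was read as ATP-dependent BacTiter-Glo luminescence after 20 min at room temperature.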

A short description of assay [17]: qHTS for Inflammasome Signaling Inhibitors: IL-1-beta AlphaLISA screen against the NCATS CANVASS Library (AID 1347379).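 Also: human THP-1 cells primed with LPS then triggered with ATP.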 In a few lines:
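THP-1 cells pretreated 1 hr with compound (up to 57.5 uM final), then stimulated with LPS (250 ng/mL final) and ATP (1.25 mM final). Secreted IL-1B measured by AlphaLISA after 16 hr; glyburide as positive control.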

Assay [18] in a line: Inflammasome Signaling qHTS Counterscreen: IL-1-beta AlphaLISA counterscreen against the NCATS CANVASS Library (AID 1347381).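 Also: cell-free check with purified IL-1β in medium and no THP-1 cells; series mostly up to about 57 µM.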 In a few lines: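 Cell-free interference check: compounds added to medium spiked with 4 pg purified IL-1β. Anti-IL-1β acceptor beads (6 ug/mL) with 0.6 nM biotinylated antibody added for 1 h at RT, then streptavidin donor beads (24 ug/mL) for 30 min in the dark. AlphaLISA read at 680/615 nm.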

Assay [19] is described as follows: Cytotoxicity qHTS for assessment of Hepg2 cells membrane integrity screened against the NCATS CANVASS Library (AID 1347387). The method, boiled down:
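HepG2 cells (2000/well) attached overnight, then exposed 5 hr at 37C to compounds in an 11-point series (0.59 nM - 46 uM final). LDH release from damaged membranes read fluorometrically (CytoTox-ONE; 560/590 nm) after 10 min at room temperature.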

The nature of assay [20]: Vero-766 cells viability qHTS against the NCATS CANVASS Library: Counterscreen for Zika virus inhibition assay (AID 1347394). Also: nearly all actives have a fitted effect of over 60% in size. Also: potency is read from the fitted curve at half-maximal effect. In a few lines: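 Uninfected Vero 766 (African green monkey) cells, 1000/well, attached overnight, then exposed 72 h at 37C to compounds (11-point qHTS). Viability read by CellTiter-Glo luminescence; media-only wells served as 100% inhibition.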

Nuclear receptor subfamily 1 group I member 3 (Homo sapiens), sequence (Q14994 whole entry, looked up): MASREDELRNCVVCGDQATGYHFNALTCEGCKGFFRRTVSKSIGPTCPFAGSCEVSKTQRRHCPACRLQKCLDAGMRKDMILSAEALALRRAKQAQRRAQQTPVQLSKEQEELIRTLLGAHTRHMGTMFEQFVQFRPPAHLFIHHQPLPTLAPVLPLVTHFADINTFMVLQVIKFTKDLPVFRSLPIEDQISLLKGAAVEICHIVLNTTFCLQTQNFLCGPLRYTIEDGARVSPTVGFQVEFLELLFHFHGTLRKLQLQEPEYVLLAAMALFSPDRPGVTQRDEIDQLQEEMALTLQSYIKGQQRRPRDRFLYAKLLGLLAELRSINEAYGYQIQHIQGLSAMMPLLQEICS
Luciferin 4-monooxygenase (Photinus pyralis), sequence (P08659 whole entry, looked up): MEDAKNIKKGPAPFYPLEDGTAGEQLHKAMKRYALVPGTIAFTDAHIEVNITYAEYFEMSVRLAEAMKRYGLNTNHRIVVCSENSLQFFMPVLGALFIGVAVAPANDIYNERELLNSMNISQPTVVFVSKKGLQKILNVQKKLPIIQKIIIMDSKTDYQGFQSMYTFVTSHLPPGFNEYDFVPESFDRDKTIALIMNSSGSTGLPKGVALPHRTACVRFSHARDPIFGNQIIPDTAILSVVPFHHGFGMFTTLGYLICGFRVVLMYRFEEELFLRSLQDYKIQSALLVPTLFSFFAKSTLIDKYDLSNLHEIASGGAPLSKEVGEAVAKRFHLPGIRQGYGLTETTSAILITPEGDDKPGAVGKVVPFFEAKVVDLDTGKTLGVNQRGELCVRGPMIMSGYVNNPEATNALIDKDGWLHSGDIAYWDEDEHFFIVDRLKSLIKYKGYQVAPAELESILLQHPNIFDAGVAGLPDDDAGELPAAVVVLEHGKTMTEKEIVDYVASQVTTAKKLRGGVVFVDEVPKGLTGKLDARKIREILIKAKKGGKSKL

On to `Oc1ccc(C2c3c(O)cc(O)cc3[C@@H]3C(c4ccc(O)cc4)c4c(O)cc(O)cc4[C@H]23)cc1` (some centres undefined), for which the Potency in assay [1] was 34.9 µM (active). The Potency result in assay [2], in assay [3], in [4], in [5], in [6] and in assay [7] was “inactive” throughout. Moreover, the Potency entry in [8], in assay [9], in [10], in assay [11], in assay [12] and in assay [13] was “inactive” each time. Besides, the Potency entry in assay [14], in [15], in assay [17] and in [20] was “inactive” throughout. Moreover, the molecule was classed as inactive in [16], in assay [18] and in assay [19].
As to `Oc1ccc(/C=C2/c3cc(O)cc(O)c3C(c3ccc(O)cc3)[C@H]2c2cc(O)cc(O)c2)cc1` (some centres undefined), the values for the Potency in assay [1] and in assay [3] were 27.7 µM (active) and 14.9 µM (active), respectively. Further, the Potency entry in assay [2], in [4], in [5], in assay [6], in [7] and in [8] was “inactive” in each case. In addition, the Potency result in assay [9], in assay [10], in assay [11], in assay [12], in [13] and in [14] was “inactive” throughout. Also, the Potency entry in assay [15], in [17] and in assay [20] was “inactive” throughout. Also, the outcome in assay [16], in assay [18] and in [19] was inactive.
As for `C=CC(=C)CC[C@]1(C)[C@H]2C[C@H](OC(=O)C(C)CC)C=C3[C@H](OC(C)=O)O[C@H](OC(C)=O)[C@@]32[C@H](OC)C[C@@H]1C` (some centres undefined), the Potency is 32.1 µM (active) in assay [1]; 3.43 µM (active) in [2]; 2.73 µM (active) in assay [3]; 3.43 µM (active) in assay [4]; 4.33 µM (active) in assay [5]; 13.6 µM (active) in assay [6]. The Potency is 9.59 µM (active) in assay [8]; 17.1 µM (active) in [10]; 12.1 µM (active) in assay [12]; 10.8 µM (active) in [13]; 4.81 µM (active) in assay [14]; 12.1 µM (active) in assay [15]. In addition, the Potency in [17] is 7.03 µM (active); in assay [20], 6.8 µM (active). Further, the Potency result in assay [11] was “inactive”. The molecule was called inactive in assay [16] and in assay [18].
In the case of `CN1CC[C@]2(c3cccc4c3N[C@@H]3N(C)CC[C@]43[C@@]34CCN(C)[C@@H]3Nc3ccccc34)c3ccccc3N[C@H]12`, the Potency result in assay [1], in [7], in assay [8], in assay [9], in [10] and in [11] was “inactive” each time. Further, the Potency result in assay [13] was “inactive”. Further, the Potency in assay [2] is 18.8 µM (active); in [3], 18.8 µM (active); in assay [4], 7.49 µM (active); in assay [5] it was 13.3 µM (active); in [12] it was 9.31 µM (active); in [14], 7.43 µM (active). For the same molecule, the Potency is 26.3 µM (active) in [15], 24.3 µM (active) in [17] and 26.3 µM (active) in [20]. In addition, the call in [16], in assay [18] and in assay [19] was inactive.
Regarding `C/C(=C\[C@H](C)C(=O)CCCC1CC(=O)NC(=O)C1)[C@@H]1OC(=O)/C=C/CC/C=C/C[C@@H](O)[C@@H]1C`, the Potency in assay [1] was 17.5 µM (active); in assay [2] it was 1.49 µM (active); in [3], 2.98 µM (active); in assay [13] it was 2.34 µM (active); in assay [14], 2.64 µM (active); in [15], 3.71 µM (active). The Potency in assay [17] is 9.68 µM (active). Besides, the Potency entry in assay [6], in [7], in assay [8], in assay [9], in assay [10] and in assay [11] was “inactive” each time. The Potency result in [12] and in assay [20] was “inactive” each time. The molecule was classed as inactive in [16], in assay [18] and in assay [19].

The values above are taken from PubChem BioAssay (NCATS).
